Laboratory results: PubChem BioAssay (NCI)
Compounds without any hit were thinned out: in the full panel of roughly 83,000, 20% have a hit.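 Interpretation: 100, growth as untreated; towards 0, rising growth inhibition; 0, no net growth; 0 to -100, cell death. Compounds scoring below 10 were considered active.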 A number with no mark means an inactive call. Calls of active or inactive are those of the source.

These compounds were tested on BT-549 breast (assay: NCI-60 one-dose screen, 48 h (100 = growth as untreated, 0 = no growth, -100 = all killed)). Conditions: 10 µM unless noted.

SMILES | growth
Cc1cc(S(=O)(=O)/N=C(\N)n2nc(C)c(C)c2C)c(SCc2ccccc2)cc1Cl | 112%
CS(=O)(=O)Nc1cncc(-c2ccc3ncnc(Nc4cncc(Cl)c4)c3c2)c1 | 72.6%
CC(C)(Sc1cc(C(C)(C)C)c(OC(=O)CCCC(=O)O)c(C(C)(C)C)c1)Sc1cc(C(C)(C)C)c(OC(=O)CCCC(=O)O)c(C(C)(C)C)c1 | 39.8%
COc1cc2c(c(OC)c1OC)CCC(c1cccc(NC(=O)c3ccc(Br)cc3)c1)O2 (stereo not drawn) | 87.5%
COc1ccc(CNc2c3ccccc3nc3ccccc23)cc1 | 80.1%
N#CSc1c[nH]c2cccc(/C=C/C(=O)/C=C(/C=C/c3cccc4[nH]cc(SC#N)c34)OB(F)F)c12 | -25.3% (active)
CC1=NC2=Nn3c(c4cnn(-c5ccccc5)c4n/c3=N\N)NN2C(c2ccccc2)=C1 | 95.4%
COc1ccc(\C=N/N=C(N)/C(N)=N\N=C/c2ccc(OC)cc2)cc1 | 116%
NC(=O)c1cccc(-n2ccc3cc(NC(=O)c4ccc(N5CCOCC5)c(C(F)(F)F)c4)ccc32)n1 | 45.3%
CN(C)CC(C)(C)C(=O)/C=C/c1ccccc1 | -65% [25 µM] (active)
C=CCn1c(SCC(=O)Nc2ccc(C(=O)/C=C/c3ccc(Cl)cc3)cc2)nnc1-c1ccc(Br)cc1 | 87.4%
Cc1cn(-c2cc(NC(=O)c3cccc(C#Cc4cccc5[nH]nc(N)c45)c3)cc(C(F)(F)F)c2)cn1 | 30.3%
Oc1c(I)cc(I)cc1CNCCN(Cc1ccccn1)Cc1ccccn1 | -33.6% (active)
